Data published in article PMC13083723 (Patterns, 2026).
Hit rate of the full screen: of about 5,400 compounds, about 190 (3.5%) showed an effect of 50% or more. For the sample, strong results were picked, then their nearest neighbours and some compounds at random.

What follows are compounds tested on Vero-E6 (assay: primary screen, phospholipidosis by LipidTOX staining; higher = more effect of the substance). Details: 10 µM.
Method: To measure drug-induced PLD in Vero-E6 cells, we used the HCS LipidTOX Red Phospholipidosis Detection Reagent (Invitrogen, #H34351), which is non-toxic to cell growth and remains well retained after aldehyde fixation. In this setup, compounds (at 10 μM concentration) and controls (amiodarone: 10 μM concentration; DMSO: 0.1 v/v %) were added to clear-bottom, 384-well plates (PhenoPlate 384-well, black, optically clear flat bottom, tissue-culture treated, Revvity #6057302) using the Echo Liquid Handler (Labcyte).

SMILES	result_ITMP [%]
CN(CCOc1ccc(NS(C)(=O)=O)cc1)CCc1ccc(NS(C)(=O)=O)cc1	-1.68
CN1CCN(c2ccc(C(=O)Nc3n[nH]c4ccc(Cc5cc(F)cc(F)c5)cc34)c(NC3CCOCC3)c2)CC1	96.5
CC1(C)CCC[C@]2(C)[C@H]3CC(=O)O[C@]3(C)CC[C@@H]12	1.48
O=C(O)[C@H]1CC[C@H](c2cc3cccnc3c(-c3cccc(F)c3)n2)CC1	-0.01
CC(C)(C)NCC(O)COc1cccc2c1C[C@H](O)[C@H](O)C2 (mixture of isomers)	-2.49
C[C@H]1O[C@@H](O[C@H]2CC[C@@]3(C)[C@H](CC[C@@H]4[C@@H]3C[C@@H](O)[C@]3(C)[C@@H](C5=CC(=O)OC5)CC[C@]43O)C2)C[C@H](O)[C@@H]1O[C@H]1C[C@H](O)[C@H](O[C@H]2C[C@H](O)[C@H](O[C@@H]3O[C@H](CO)[C@@H](O)[C@H](O)[C@H]3O)[C@@H](C)O2)[C@@H](C)O1	-9.7
O=C(O)c1ccccc1NC(=O)N1CCC(c2ccccc2C(F)(F)F)CC1	-0.92
O=C(NCCN1CCC2(CC1)C(=O)NCN2c1cccc(F)c1)c1ccc(F)c(F)c1	60.1
NC1CCN(c2cccc(Cl)n2)CC1	6.27
COc1cc(CCc2cc(NC(=O)c3ccc(N4C[C@@H](C)N[C@@H](C)C4)cc3)n[nH]2)cc(OC)c1	30.8
COc1cc2cc(c1Cl)N(C)C(=O)C[C@H](OC(=O)C(C)C)[C@]1(C)O[C@H]1[C@H](C)[C@@H]1C[C@@](O)(NC(=O)O1)[C@H](OC)/C=C/C=C(\C)C2	-0.8
Nc1ccc(S(=O)(=O)[N-]c2cnc3ccccc3n2)cc1	-3.26
O=C(N[C@H]1CN2CCC1CC2)c1cnc2ccsc2c1O	-2.55
COc1cc(C(=O)N2CCC(N3CCN(C)CC3)CC2)ccc1Nc1ncc2c(n1)N(C)c1ccccc1C(=O)N2C	37.9
O=C(O)c1ccc2[nH]cc(CCCCN3CC=C(c4ccccc4)CC3)c2c1	-12.5
COc1cc(Nc2c(C#N)cnc3cc(OCCCN4CCN(C)CC4)c(OC)cc23)c(Cl)cc1Cl	68
COc1ccc2c(c1)CN(C)CC2c1ccc(Cl)c(Cl)c1 (stereo not drawn)	12.7
CC[C@H](/C=C/[C@@H](C)[C@H]1CC[C@H]2[C@@H]3CC=C4C[C@@H](O)CC[C@]4(C)[C@H]3CC[C@]12C)C(C)C	-2.7
COC(=O)[C@@]12OC[C@]34[C@H]([C@@H](O)[C@@H]1O)[C@@]1(C)CC(=O)C(O)=C(C)[C@@H]1C[C@H]3OC(=O)[C@H](OC(=O)/C=C(\C)C(C)C)[C@@H]24	-3.12
CN[C@@H]1C[C@@H](c2ccc(Cl)c(Cl)c2)c2ccccc21	71.1
C[C@H](N)C(=O)N[C@@]1(C(=O)O)C[C@@H](Sc2nnc[nH]2)[C@H]2[C@H](C(=O)O)[C@H]21	-1.74
